Bioassay records (PubChem BioAssay)
This is a sample that favours compounds with a hit; in the whole collection about 21% have one here.
NS1 function inh: influenza NS1 inhibition; Potency, µM (titrated, usually from 46.1 µM), for the others: at the top dose activity, positive = more growth; 0.4% of 270,000 active; calls by dose curve; also: potency is read from the fitted curve at half-maximal effect; actives are rising curves; nearly all actives have a fitted effect of over 50% in size
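Read-out: OD600 growth recovery of NS1-expressing budding yeast. Cells grown overnight at 30C in -URA glucose medium, washed, resuspended and diluted 1:100 in 2% galactose assay medium, pH 6.0. Same strain lacking NS1 served as positive control.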
Pf growth 48h: inhibits P. falciparum growth in the first generation, 48 h | P. falciparum luciferase growth in erythrocytes, 48 h | Potency, µM (top dose mostly 28.7 µM), without a hit: at the highest dose activity change, negative = inhibition, usual class: inhibitors | 5.9% of 310,000 active | AID 504832; also: potency is read from the fitted curve at half-maximal effect; % is scaled to controls: 0 for no effect and ±100 for the full control effect
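Luciferase-expressing P. falciparum in infected erythrocytes (2% hematocrit, 0.1% parasitemia final) in RPMI 1640/0.5% Albumax were exposed to compound for 48 hours at 37 C, 5% CO2; growth read as luminescence.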
Shiga inhibitor: blocks Shiga toxin action in Vero cells. inhibition, % at 38.7 µM. Vero cells, Shiga toxin protein synthesis inhibition reporter. 9.2% of 290,000 active; in the data active = inhibition mostly above about 28%, no sharp cut-off; inactive = mostly below about 43%; also: 0% is about no effect
Pf growth 96h: P. falciparum growth inhibition at 96 hour, primary screen for plastid delayed-death inhibitors | Potency, µM (highest dose often 28.7 µM), inactives show top-dose activity change, negative = inhibition, usual class: inhibitors | P. falciparum luciferase reporter growth, 96 h | 6.9% of 320,000 active | AID 504834; also: potency is read from the fitted curve at half-maximal effect; % is scaled to controls: 0 for no effect and ±100 for the full control effect
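Compounds incubated with erythrocytes infected by luciferase-expressing P. falciparum (2% hematocrit, 0.05% parasitemia final) for 96 hours, 37 C in 5% CO2. Growth inhibition scored as decreased luciferase luminescence.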
Cycloheximide cs: counter-screen hit for Shiga toxin inhibitors, cycloheximide | cell reporter, cycloheximide protein synthesis inhibition counterscreen | max response, % | 12% of 300,000 active; in the data active = max response mostly above about 13%, no sharp cut-off; inactive = mostly below about 14%; also: read at 38.3 µM for the half of the compounds with a filed dose; 0% is about no effect
Giardia FBPA inh: blocks Giardia fructose-bisphosphate aldolase activity; Potency, µM (titrated, usually from 59.6 µM), for inactives: at the highest dose activity, negative = inhibition, most hits filed as inhibitors; 0.71% of 290,000 active; purified Giardia FBPA; A8B2U2; also: potency is read from the fitted curve at half-maximal effect; % is scaled to controls: 0 for no effect and ±100 for the full control effect; nearly all actives have a fitted effect of over 55% in size
Target sequence (A8B2U2 whole entry, looked up): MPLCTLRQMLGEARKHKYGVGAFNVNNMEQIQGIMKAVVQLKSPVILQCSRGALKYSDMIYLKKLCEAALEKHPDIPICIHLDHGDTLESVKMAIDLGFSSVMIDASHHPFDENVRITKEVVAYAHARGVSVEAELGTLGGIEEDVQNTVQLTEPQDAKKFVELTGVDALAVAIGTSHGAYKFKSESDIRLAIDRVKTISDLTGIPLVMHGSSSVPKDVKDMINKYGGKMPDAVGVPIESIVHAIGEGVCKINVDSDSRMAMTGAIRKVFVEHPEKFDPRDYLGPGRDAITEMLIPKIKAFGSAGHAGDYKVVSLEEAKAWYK
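Giardia FBPA (40 nM reagent) was preincubated 10 min at RT with compound (up to 57.5 uM final), then substrate plus GAPDH/TPI/NAD/arsenate coupling system with diaphorase/resazurin was added; resorufin fluorescence (525/598 nm) was read after 20 min.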
* hit, by the source's call; ? = inconclusive; . = no result given; + = active, no number; [ ] = another dose, or the depositor's remark. Unless noted, calls follow the shape of the dose curve; as a rule, active = well fitted curve in the direction sought with a large enough effect; inconclusive = small, poorly fitted or top-dose-only effect, or another doubt; inactive = no such curve, though single readings can be large; an effect the other way counts as inactive or inconclusive.

SMILES	NS1 function inh	Pf growth 48h	Shiga inhibitor	Pf growth 96h	Cycloheximide cs	Giardia FBPA inh
O=S(=O)(N/N=C/c1ccccc1OCc1ccc(Cl)cc1)c1ccccc1	-5.5%	-12.2%	+	?	23.0*	-9.2%
c1ccc2c(Nc3ccc4c(c3)OCCO4)c3c(nc2c1)CCCC3	.	?	-2.6	?	14.5	10.0%
O=C(Cc1ccc(Br)cc1)N1CCCCCC1	-6.6%	73.6%	60.3*	47.4%	46.5*	2.6%
NC(N)=NCCCC(NC(=O)C(N)Cc1ccc(O)cc1)C(=O)O (centres undefined)	.	.	.	.	.	6.3%
Cc1c(/C(Cc2ccccc2)=N/O)c2ccccc2n1C	3.7%	?	-9.0	10.4µM*	-3.3	-24.7%
CCOC(=O)c1c(NC(=O)COc2ccccc2OCC)sc2c1CC(C)(C)NC2(C)C	.	?	.	11.7µM*	.	.
Cc1ccc(-c2cc(C(=O)N3CCCCC3)c3ccccc3n2)cc1C	.	0.0%	33.1	15.3%	22.8*	-15.4%
COc1cccc(CN2CC(C(=O)N(C)Cc3ccc(C)cc3)CCC2=O)c1 (centres undefined)	-10.6%	?	29.4	4.5%	43.3*	9.7%
Cc1cc(Cl)ccc1NC(=O)c1ccc2c(c1)OCO2	-8.4%	86.2%	76.6*	61.9%	25.9*	6.3%
COc1ccc(N2COC3c4cccc5cccc(c45)C32)cc1 (centres undefined)	5.4%	?	45.0*	-3.4%	24.3*	?
O=c1ccc(/C=C/c2ccccc2)nn1Cc1ccccc1	6.1%	.	-8.4	-27.7%	-5.6	-5.1%
C[C@H]1CCC/C=C/[C@@H]2C[C@H](O)C[C@H]2[C@H](O)/C=C/C(=O)O1	.	2.08µM*	22.6	2.94µM*	-6.7	5.3%
Cc1ccsc1/C=N\NC(=O)c1cc(C(C)(C)C)[nH]n1	-0.6%	0.0%	104.2*	?	23.6*	-19.4%
O=S1(=O)C2CC3C=CC2(CN1Cc1cccc(F)c1)O3 (centres undefined)	.	.	17.7	.	5.4	8.4%
Cc1ccc2nc(-c3ccc(NC(=S)NC(=O)CC(C)C)cc3)sc2c1	3.3%	116.5%	+	.	34.1*	4.9%
Cc1cc(C)c2c(N)c(C(=O)NN)sc2n1	15.4%	?	77.5*	?	45.0*	-12.9%
O=c1c(CCc2ccccc2)nc2cnc(N3CCOCC3)nc2n1C[C@H]1CCCO1	.	.	.	.	.	-0.4%
CC(=O)c1c(C)[nH]c(C(=O)OCC(=O)c2c(N)n(C)c(=O)n(C)c2=O)c1C	.	7.6%	-6.3	20.7%	-2.9	-5.4%
O=C(Nc1cc(Cl)cc(Cl)c1)C1CCCC1	-25.2%	5.4%	-1.4	-61.2%	-0.4	-2.3%
O=C1C(=O)c2ccc(-c3ccccc3)cc2-c2ccccc21	-39.6%	10.4µM*	10.7	3.7µM*	-1.3	0.281µM*
CCOc1ccc(-c2csc(NC(=O)C3CCCO3)n2)cc1 (centres undefined)	-15.8%	55.4%	11.0*	.	41.7*	-1.7%
COc1ccc(NC(=O)c2ccccc2NC(=O)c2cccs2)cc1	0.9%	53.0%	15.1	30.3%	8.6	6.3%
Clc1ccc(N2COC3c4cccc5cccc(c45)C32)cc1 (centres undefined)	5.6%	?	49.2*	-26.7%	13.2	-4.2%
Cc1cc(C)c2cccc(N)c2n1	3.0%	22.3%	-11.1	-59.4%	-0.6	-16.2%
O=C(C1=C(O)C(=O)N(CCCN2CCOCC2)C1c1ccccn1)c1cccs1 (centres undefined)	-11.9%	?	43.1*	49.0%	75.4*	-8.4%
SMILES	NS1 function inh	Pf growth 48h	Shiga inhibitor	Pf growth 96h	Cycloheximide cs	Giardia FBPA inh
Cc1ccc(C(=O)N/N=C\c2sccc2C)cn1	-2.7%	123.0%	73.4*	?	34.1*	-1.4%
CCOc1ccc(/C(O)=C2/C(=O)C(=O)N(CCOCCO)C2c2ccccc2)cc1 (centres undefined)	13.4%	15.3%	21.2	29.5%	18.1*	22.4%
CCN(CC)CCNC(=S)Nc1ccc2nc(N3CCN(CC)CC3)cc(C)c2c1	-2.3%	11.7µM*	-4.0	-15.7%	-0.7	0.9%
CN1C(=O)c2cccc(N(C)C)c2C1=O	2.3%	-11.0%	24.2	-7.5%	-2.6	6.8%
Cc1ccc2c(NC(=O)c3ccco3)cccc2n1	9.9%	45.7%	-5.3	74.2%	3.9	3.2%
O=C(/C=C/c1ccc(S(=O)(=O)N2CCOCC2)cc1)N(CCO)Cc1ccccc1	.	-23.7%	-18.4	-28.2%	-4.8	-0.1%
CN(C)C(CNC(=O)CSc1nc2sc3c(c2c(=O)n1C)CCCC3)c1ccccc1 (centres undefined)	.	?	.	11.7µM*	.	.
CCOc1ccccc1NC(=O)c1ccc(S(=O)(=O)N2CCOCC2)cc1	-5.7%	0.8%	-17.8	.	2.8	12.0%
CCOC(=O)c1ccc(NC(=S)N2CCCC(C(=O)N3CCCC3)C2)cc1 (centres undefined)	0.5%	-18.4%	-10.0	?	-1.7	.
Cc1cc(-c2nnc(SCC(=O)Nc3cccc(Cl)c3)n2N)n[nH]1	1.0%	-19.6%	6.1	?	1.1	.
COc1ccc(C)cc1S(=O)(=O)NCC(c1ccc2c(c1)OCO2)N1CCOCC1 (centres undefined)	.	-10.7%	.	-13.5%	.	.
O=C(C(=O)c1ccc(O)cc1)c1ccccc1	?	2.0%	17.1	226.7%	2.1	-1.7%
CCOC(=O)N1CCN(C(=O)CCNS(=O)(=O)c2cc(Br)cnc2N)CC1	-10.5%	0.2%	-5.8	189.6%	-1.8	5.0%
C/C(N)=C(/C#N)C(=O)CSc1nc2cc(Cl)ccc2s1	-16.6%	22.2%	+	44.8%	23.9*	-0.4%
COc1ccccc1NC(=O)C1=C(C)NC(SCC(=O)c2ccc(C)cc2)=C(C#N)C1c1ccco1 (centres undefined)	9.8%	.	-3.4	2.8%[5.75 µM]	5.4	-23.0%
Cc1cc(N2CCC(C)CC2)nc(-n2nc(C)cc2C)n1	-3.0%	0.738µM*	-9.5	.	-0.7	10.3%
COc1cc(/C=C2\Oc3cc(O)ccc3C2=O)ccc1O	-1.1%	147.4%	70.3*	?	50.9*	11.7%
